Consider 21 molecules from PubChem BioAssay AID651744 (Broad Institute, 2012).

Out of some 5,600 compounds screened, about 3,100 (55%) were called active. Another 3% or so got no clear call; they are omitted. So high a share suggests a set chosen from earlier hits. Not all results are given here. Unmarked numbers belong to inactive results.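 How the source made its calls: active means mean loss of cell viability signal at or above a set limit, and enough replicates individually reaching it; inconclusive means meets only the mean limit or only the replicate share; inactive means meets neither condition.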

This assay is described as follows: viability loss of mouse 3T3 cells – cell-based, cherry-pick, single point, set 2, cytotoxicity control, confirmation (AID 651744).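 Further: 0% = median of neutral control wells and 100% = median of positive control wells.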 The note with it: NIH/3T3 viability, CellTiter-Glo ATP luminescence, 90 h; at 24.9 µM; hits give high values. (In general: ATP-based viability assays read luminescence as a measure of living cells.)
`COc1ccc(S(=O)(=O)Nc2ccc3c(c2)C(=O)N([C@@H](C)CO)C[C@H](C)[C@@H](CN(C)Cc2ccc(C(F)(F)F)cc2)O3)cc1`: the inhibition was 5.53%. Consider `COc1ccc(S(=O)(=O)N2CCCCN3[C@H](C2)[C@H](c2ccc(C#CCC(C)C)cc2)[C@@H]3CO)cc1`, for which the inhibition was 64.2% (active). Under `C[C@@H]1CN([C@@H](C)CO)C(=O)c2cc(NC(=O)C3CCCCC3)ccc2O[C@@H](C)CCCCO[C@H]1CN(C)Cc1ccncc1` stands -15.9%; under `C[C@H]1CCCCO[C@H](CN(C)S(=O)(=O)c2ccc(Cl)cc2)[C@@H](C)CN([C@@H](C)CO)C(=O)c2cc(NC(=O)Nc3ccc4c(c3)OCO4)ccc2O1`, 7.66%; under `CCC(=O)N(C)C[C@@H]1Oc2cc(C#CCN(C)C)ccc2S(=O)(=O)N([C@H](C)CO)C[C@H]1C`, 5.45%. In the case of `CCc1cnc(N2[C@H](C#N)[C@H](c3ccc(C4=CCCC4)cc3)[C@@H]2CO)s1` it was 7.03%. Regarding `CN1C(=O)c2cc(NC(=O)c3cnccn3)ccc2OC[C@@H]2O[C@@H](CC(=O)N[C@H]3CCN(Cc4ccccc4)C3)CC[C@H]21`, the inhibition is -12.6%. Under `C[C@@H]1CN([C@@H](C)CO)C(=O)Cc2cc(NC(=O)C3CCCCC3)ccc2O[C@@H]1CN(C)Cc1ccc(C(=O)Nc2ccccc2N)cc1` stands 59.4% (active). For the molecule `CCN(C[C@H]1[C@H](c2ccccc2)[C@H](CO)N1C(=O)C1CC1)C(=O)NC1CCCC1`, the inhibition is 4.07%.

Turning to `O=C(c1ccccc1F)N1C[C@H]2[C@@H](c3ccccc31)[C@@H](CO)N2C(=O)c1ccc(F)cc1`, the inhibition was 9.61%. In the case of `CC(=O)N(C)C[C@H]1Oc2cc(C#CCN(C)C)ccc2S(=O)(=O)N([C@@H](C)CO)C[C@@H]1C` it was 16.1%; in that of `C[C@H]1CCCCO[C@H](CN(C)Cc2ccc(C(F)(F)F)cc2)[C@@H](C)CN([C@@H](C)CO)C(=O)c2cc(NC(=O)C3CCCCC3)ccc2O1`, 25.9% (active); in that of `C[C@H]1CN([C@@H](C)CO)S(=O)(=O)c2ccc(C3=CCCCC3)cc2O[C@@H]1CN(C)Cc1ccccc1`, 106% (active). As to `C[C@H]1CN([C@@H](C)CO)C(=O)c2ccccc2-c2ccccc2CO[C@@H]1CN(C)S(=O)(=O)c1ccc(C(F)(F)F)cc1`, the inhibition was 9.87%. In the case of `C[C@@H]1CN([C@H](C)CO)S(=O)(=O)c2ccc(C#C[C@@H](C)O)cc2O[C@@H]1CN(C)Cc1ccc(-c2ccccc2)cc1` it was 105% (active); in that of `O=C(Nc1cccc(F)c1)N1CCCCN2[C@H](CO)[C@H](c3ccc(C#CC4CC4)cc3)[C@@H]2C1`, 22.3%; in that of `CCCC#Cc1ccc([C@H]2[C@H](CO)N3CCCCN(C(=O)c4ccc5c(c4)OCO5)C[C@@H]23)cc1`, 85.9% (active). For `C[C@@H]1CN([C@@H](C)CO)C(=O)c2cc(C#Cc3ccccc3)cnc2O[C@H]1CN(C)C(=O)c1ccccn1`, the inhibition is 34.3% (active). Turning to `COc1ccccc1C#Cc1ccc([C@@H]2[C@H](CO)N3CCCCN(C(=O)C4CCCC4)C[C@@H]23)cc1`, the inhibition is 103% (active). In the case of `C[C@@H]1CN([C@H](C)CO)S(=O)(=O)c2ccc(C#CC3CCCC3)cc2O[C@@H]1CN(C)C(=O)Cc1ccncc1`, the inhibition is 85.1% (active). In the case of `C[C@@H]1CN([C@@H](C)CO)S(=O)(=O)c2ccc(/C=C/c3ccccc3)cc2O[C@H]1CN(C)Cc1ccccc1` it was 72.5% (active).

For orientation: inhibition means the change of the read-out against control, counted positive when it falls.
